# Results filed as inconclusive are left out. Activity calls are given as the source filed them. Calls follow the shape of the dose curve; as a rule, active = well fitted inhibition curve with a large enough effect in the repeat runs; inconclusive = weak or mixed curves; inactive = flat fitted curve, though single readings scatter.
# Target: Luciferin 4-monooxygenase (Photinus pyralis) (UniProt P08659)
# Assay: qHTS assay to identify small molecule inhibitors of firefly luciferase (AID 1224835); also: nearly all actives have a fitted effect of over 25% in size
# Conditions: purified P. pyralis luciferase, luminescence inhibition; series mostly up to 115 µM; activity change, negative = inhibition: at the top concentration
# From the text: U.S. Tox21 Program National Center for Advancing Translational Sciences [NCATS] NIH Chemical Genomics Center [NCGC] U.S. Environmental Protection Agency [EPA] National Institutes of Environmental Health Sciences [NIEHS] National Toxicology Program [NTP] U.S. Food and Drug Administration [FDA] Tox21 Assay Overview: Firefly (Photinus pyralis) luciferase is one of the most commonly used transcriptional reporters. Firefly luciferase reporter-gene assays are generally considered one of the most sensitive assay types (Wood, 1995; Wood, 1998). However, it was initially observed, in 1991, by Thompson et al., that compounds that resemble the substrates of firefly luciferase (FLuc) can act as competitive inhibitors of the enzyme, and that these compounds, upon interaction with luciferase in the cell, can actually stabilize the protein and increase its half-life. Previous profiling work by other groups to determine the prevalence of compounds that affect FLuc enzymatic activity (PubChem AID 411) identified that ~3% of the MLSMR library (then at ~72K) inhibited FLuc. […] Thus the Tox21 10K library is profiled for activity against FLuc using a biochemical assay of purified FLuc and KM concentrations of FLuc substrates (D-luciferin and ATP).
# These assay plates were then treated with 23nL of compound or DMSO using a Kalypsys pin tool, which allows for delivery of a 6-point interplate titration of each compound to the assay plate (quantitative HTS.) 1 uL of firefly luciferase mix (containing 50 mM Tris acetate, pH 7.6, 0.04 uM P. pyralis luciferase, 0.01% Tween, 0.05% BSA and dH2O) was then delivered by FRD to each well. Luciferase activity was then measured using a ViewLux CCD imager.
# % is scaled to controls: 0 for no effect and ±100 for the full control effect; potency is read from the fitted curve at half-maximal effect.
# Chain of Luciferin 4-monooxygenase (Photinus pyralis) (P08659 whole entry, looked up): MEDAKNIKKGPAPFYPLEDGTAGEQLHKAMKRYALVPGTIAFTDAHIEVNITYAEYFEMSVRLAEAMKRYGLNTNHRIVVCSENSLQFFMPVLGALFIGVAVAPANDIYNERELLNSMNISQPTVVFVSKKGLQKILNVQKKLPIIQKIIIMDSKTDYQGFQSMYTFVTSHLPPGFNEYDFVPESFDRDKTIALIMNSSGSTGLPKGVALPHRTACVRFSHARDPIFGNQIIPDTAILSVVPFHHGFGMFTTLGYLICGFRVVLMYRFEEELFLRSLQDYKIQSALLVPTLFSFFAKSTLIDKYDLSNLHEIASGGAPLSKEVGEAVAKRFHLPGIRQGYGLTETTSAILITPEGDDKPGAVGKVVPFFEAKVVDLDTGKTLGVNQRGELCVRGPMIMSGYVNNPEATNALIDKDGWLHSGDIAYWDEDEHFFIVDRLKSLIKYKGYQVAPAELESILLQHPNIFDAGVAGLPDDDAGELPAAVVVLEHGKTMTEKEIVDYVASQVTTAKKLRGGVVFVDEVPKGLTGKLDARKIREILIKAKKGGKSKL
SMILES,"activity change, negative = inhibition",Potency
Clc1ccc(Oc2ccccc2)cc1,-11.6% (inactive),
C=CC(=O)N(C)C,-1.1% (inactive),
Oc1ccc(C(=C(Cl)Cl)c2ccc(O)cc2)cc1,-0.403% (inactive),
C[C@@H]1O[C@@H](O[C@H]2C[C@@H](O)[C@]3(CO)[C@H]4[C@H](O)C[C@]5(C)[C@@H](C6=CC(=O)OC6)CC[C@]5(O)[C@@H]4CC[C@]3(O)C2)[C@H](O)[C@H](O)[C@H]1O,,inactive
N#Cc1ccccc1Cl,-5.32% (inactive),
ClC(Cl)=C(Cl)Cl,-0.702% (inactive),
CC(C)[C@H](C(=O)OC(C#N)c1cccc(Oc2ccccc2)c1)c1ccc(OC(F)F)cc1 (stereo not given in full),-1.77% (inactive),
NC(=O)CCl,0.362% (inactive),
CC(Cl)CN(C)C (stereo not given),-2.63% (inactive),
CC(C)(C)c1cc([N+](=O)[O-])cc(C(C)(C)C)c1O,-1.51% (inactive),
O=C(CCl)C(Cl)Cl,3.28% (inactive),
CCCN(CCC)c1c([N+](=O)[O-])cc(S(N)(=O)=O)cc1[N+](=O)[O-],2.45% (inactive),
CC1(C)C(/C=C(\Cl)C(F)(F)F)C1C(=O)OC(C#N)c1cccc(Oc2ccccc2)c1 (stereo not given),3.14% (inactive),
ClCc1ccccc1CCl,-4.75% (inactive),
CC(O)C#N (stereo not given),1.6% (inactive),
COc1ccc([N+](=O)[O-])cc1O,2.18% [at 52.9 µM] (inactive),
CCc1cc(C)cc(CC)c1-c1c(OC(=O)C(C)(C)C)n2n(c1=O)CCOCC2,0.257% (inactive),
Cc1ccc(CCl)cc1,1.6% (inactive),
CC(C)(COCC1CO1)COCC1CO1 (stereo not given),-5.15% (inactive),
CC1(C)CC/C(=C/c2ccc(Cl)cc2)C1(O)Cn1cncn1 (stereo not given),4.16% (inactive),

SMILES,"activity change, negative = inhibition",Potency
CC[C@H]1C[C@@H]2C[C@H]3c4[nH]c5ccc(OC)cc5c4CCN(C2)[C@@H]13,1.82% (inactive),
N#Cc1ccc(O)cc1,0.54% (inactive),
CS(=O)(=O)c1ccc(C(=O)C2C(=O)CCCC2=O)c([N+](=O)[O-])c1,1.62% (inactive),
CCN,3.13% (inactive),
CCCCOCN(C(=O)CCl)c1c(CC)cccc1CC,0.659% (inactive),
CC(C)CC(C)Nc1ccc(Nc2ccccc2)cc1 (stereo not given),,39.3 µM (active)
CC(=[OH+])/C=C(/C)[O-].CC(=[OH+])/C=C(\C)[O-].CC(=[OH+])/C=C(\C)[O-].[Fe],,39.9 µM (active)
CC(C)CC(C)N (stereo not given),0.0819% (inactive),
O=CC(Br)(Br)Br,,17.8 µM (active)
CC(=O)c1ccc(-c2ccccc2)cc1,,31.7 µM (active)
CC[C@H](C)[C@H]1O[C@]2(C=C[C@@H]1C)C[C@@H]1C[C@@H](C/C=C(\C)[C@@H](O[C@H]3C[C@H](OC)[C@@H](O[C@H]4C[C@H](OC)[C@@H](O)[C@H](C)O4)[C@H](C)O3)[C@@H](C)/C=C/C=C3\CO[C@@H]4[C@H](O)C(C)=C[C@@H](C(=O)O1)[C@]34O)O2,7.4% [at 52.9 µM] (inactive),
Cc1cc(C(C)(C)c2cc(C)c(O)c(C)c2)cc(C)c1O,-14.3% (inactive),
C=CCOC(N)=O,0.6% (inactive),
CC1CCC(C(C)C)C(OC(=O)c2ccccc2N)C1 (stereo not given),3.87% (inactive),
CN(C)c1ccc(N=Nc2ccccc2)cc1,,0.252 µM (active)
N#CC(Cl)Cl,2.85% (inactive),
CCc1nn(C)c(C(=O)NCc2ccc(C(C)(C)C)cc2)c1Cl,-2.94% (inactive),
CCCCN(CCCC)C(=S)[S-].CCCCN(CCCC)C(=S)[S-].[Zn+2],3.19% (inactive),
[Cl][Sb]([Cl])[Cl],0.299% (inactive),
C[C@@H]1CC[C@@]2(OC1)O[C@H]1[C@@H](O)[C@H]3[C@@H]4CC[C@H]5C[C@@H](O[C@@H]6O[C@H](CO)[C@H](O[C@@H]7O[C@H](CO)[C@@H](O)[C@H](O[C@@H]8OC[C@@H](O)[C@H](O)[C@H]8O)[C@H]7O[C@@H]7O[C@H](CO)[C@@H](O)[C@H](O[C@@H]8O[C@H](CO)[C@@H](O)[C@H](O)[C@H]8O)[C@H]7O)[C@H](O)[C@H]6O)[C@H](O)C[C@]5(C)[C@H]4CC[C@]3(C)[C@H]1[C@@H]2C,4.27% (inactive),
